A selection: hits, their analogues and other compounds. The true share with any hit is near 4%.
MITF TRPM1 inh: MITF TRPM1 promoter inhibition in SK-MEL-5 cells. inhibition, % at 12.5 µM. SK-MEL-5 TRPM1 promoter luciferase, 24 h. hit rate 0.83% among 330,000. AID 488899;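 active means mean inhibition across replicates of 60% or more, whatever share of single replicates reaches that level; inconclusive means some that reach 60%, reason not given; inactive means mean inhibition across replicates below 60%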
EBV LMP1 NFkB: reduces LMP1-driven NF-kappaB luciferase signal; inhibition, % at 12.5 µM; LMP1-induced NF-kappaB luciferase reporter cells, luminescence; hit rate 0.69% among 350,000; in the data active means inhibition above about 41%; inconclusive means no clear call, values can overlap the other calls;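 further: 0% = neutral control wells and 100% = reference inhibitor control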
esBAF inh: blocks esBAF chromatin remodeling in mouse ES cells | Bmi1-luciferase knock-in reporter, 24 h; 100% = twice the neutral-well signal | reporter increase, % at 12.5 µM | hit rate 2% among 350,000; in the data active means activation above about 40%; inconclusive means no clear call, values can overlap the other calls;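 further: 0% = median of the plate's neutral control wells and 100% = double that signal; a rise in the Bmi1 reporter signal indicates esBAF inhibition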
C2C12 statin: suppression of simvastatin myotoxicity. C2C12 myotubes + simvastatin, ATP luminescence, 48 h; scaled: DMSO 0, geranylgeraniol control 100. rescue of ATP level, % at 7.49 µM. hit rate 0.78% among 330,000. AID 602340;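 active means mean ATP rescue above about 67%, or every replicate alone reaching that limit, limit read from the data, passing the limit was not always enough; inconclusive means no clear call, values can overlap the other calls; inactive means mean under the limit and some replicate under it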;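 further: myotubes were challenged with 10 µM simvastatin during compound exposure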
Wnt bcat act: activators of Wnt/beta-catenin signaling; activation, % at 9.35 µM; AID 743398; hit rate 1.2% among 300,000; Wnt/beta-catenin reporter cell assay, activator, plate reader; in the data active means activation above about 30%, passing the limit was not always enough; inconclusive means no clear call, values can overlap the other calls;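 further: 0% = neutral control wells and 100% = positive control wells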
MITF act: MITF TRPM1 promoter activation in melanoma cells. SK-MEL-5 TRPM1-promoter luciferase, 24 h; % of positive control, neutral wells = 0. activation, % at 12.5 µM. hit rate 0.75% among 300,000;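 active means mean activation of at least 80% with every replicate also reaching 80%; inconclusive means mean reaches 80% but some replicate falls short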;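 further: 0% = neutral control wells and 100% = parthenolide positive control wells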
* hit, by the source's call; ? = inconclusive; . = no result given.

SMILES	MITF TRPM1 inh	EBV LMP1 NFkB	esBAF inh	C2C12 statin	Wnt bcat act	MITF act
COC(=O)[C@H](Cc1ccccc1)NC(=O)NCc1ccc(C)cc1	.	.	-3.1	8.4	51.2*	.
O=C(Nc1ncc([N+](=O)[O-])s1)c1ccc2c(c1)OCO2	64.7*	55.1*	-75.9	-288.3	-7.1	-63.5
CC1=CC(=C2C(=O)c3ccccc3C2=O)C=C(C)N1Cc1ccco1	-44.7	-21.6	.	.	50.8*	40.5
Cc1ccc(NC(=O)c2cccc3cccnc23)cc1	-10.6	-44.1	64.4*	-4.3	24.6	8.7
CCN1/C(=C/c2ccc3cc(C)ccc3[n+]2CC)Sc2ccccc21	101.3*	-6.3	.	.	-2.0	-100.6
CCN(CC)C(=O)C(=O)N/N=C/c1cccc(Br)c1	0.5	-1.7	-12.7	-5.8	1.8	-1.7
NC(=O)C1CCN(c2nc(-c3cccc(Cl)c3)cs2)CC1	-39.6	-18.5	48.9*	-0.5	13.4	46.0
O=C(CN(c1ccccc1F)S(=O)(=O)c1ccccc1)Nc1ccc2c(c1)OCCO2	-14.2	11.9	.	.	0.6	19.4
CCOC(=O)CSc1nc(C)cc(Oc2ccc(=O)n(C)n2)n1	-1.9	4.8	0.7	-3.9	0.5	-0.4
Clc1ccc(OCCn2cnc3ccccc32)c(Cl)c1	-81.1	-17.7	70.6*	-6.1	.	73.5
Cc1cc(C)c(NC(=O)CSc2nnc(CNC(=O)c3ccccc3F)o2)c(C)c1	7.0	6.0	0.4	9.5	-0.6	-6.4
CCNc1nc(NCC)nc(Nn2cnnc2)n1	10.8	-3.0	-7.0	98.8*	-0.8	-10.1
CCCCCCN1C=CC(=C2C(=O)c3ccccc3C2=O)C=C1	79.7*	52.8*	-78.5	-25.0	-3.7	-78.6
Cc1ccc2nc(-c3ccc(NC(=O)CCN4C(=O)c5ccccc5C4=O)cc3)sc2c1	-20.4	7.5	.	.	16.9	22.7
CCN(CC(=O)Nc1ccc2c(c1)OCCO2)C(=O)/C=C/c1cccc(Br)c1	-52.6	-3.3	63.3*	-1.0	17.1	53.0
CCn1c(N)nc2ccccc21	9.4	4.9	52.7*	1.3	-2.2	-9.9
CN1C(=O)c2cc(NC(=O)C3CCCC3)ccc2OC[C@@H]2O[C@H](CC(=O)Nc3ccccc3)CC[C@H]21	.	.	-3.7	-21.6	.	.
O=C(CC(c1ccc(F)cc1)c1ccco1)N1CCCC1 (stereo unspecified)	1.6	-5.7	3.3	-10.8	.	-0.3
CN(C)S(=O)(=O)c1cccc(C(=O)Nc2ccccc2C(=O)NC2CC2)c1	7.5	1.3	-16.4	1.3	3.0	-11.9
Cc1ccc(/C=C2\SC(=S)N(CCCC(=O)NNC(=O)c3ccccc3O)C2=O)cc1	.	54.6*	-86.2	-0.5	-6.0	-91.9
O=C(Nc1nccs1)c1cc2c(s1)CCCCC2	45.9	52.1*	.	-59.4	.	-47.4
O=C(O)c1ccc(N/N=C/c2cc3ccccc3nc2Cl)cc1	-84.8	-11.2	.	.	28.9	88.4*
c1ccc(-c2nnc(-c3ccccn3)c(-c3ccccn3)n2)nc1	.	.	.	.	2.4	.
Cc1c(C(=O)Nc2cc(F)ccc2F)sc2nc3n(c(=O)c12)CCCCC3	-73.8	-41.5	70.9*	-107.3	17.9	73.6
COc1ccc2nc(C)cc(N/N=C/c3cccc(OC)c3O)c2c1	81.6*	5.0	-3.0	9.1	-6.9	.
SMILES	MITF TRPM1 inh	EBV LMP1 NFkB	esBAF inh	C2C12 statin	Wnt bcat act	MITF act
CC(=O)Nc1ccc(C(=O)COC(=O)C2CC2C)c(F)c1 (stereo unspecified)	-114.8	-21.8	13.2	3.0	42.5*	106.8*
NC(=O)C1CCCCc2c1[nH]c1ccc(Cl)cc21 (stereo unspecified)	8.0	-7.5	5.0	-2.5	-0.6	-11.4
O=[N+]([O-])c1ccc(N2CCc3ccccc3C2)cc1	-13.4	-4.6	32.7	4.0	1.8	.
CC(C)CC(=O)NC(c1cccs1)c1ccc2cccnc2c1O (stereo unspecified)	?	37.1	.	.	.	-67.3
Cc1cc(C)c(NC(=S)NC(=O)c2ccccc2)cc1C	.	-24.2	.	.	33.9*	.
Clc1cccc(CSc2ccc(-c3cccnc3)nn2)c1	-15.8	-1.5	9.1	-11.0	6.3	13.3
C[C@H]1CN([C@@H](C)CO)C(=O)Cc2cc(NC(=O)CCCCCC(=O)Nc3ccccc3N)ccc2O[C@H]1CN(C)Cc1ccc(C(F)(F)F)cc1	.	.	-14.5	110.9*	.	.
OCCN1CCN(Cc2cc(Cl)c3cccnc3c2O)CC1	8.4	22.9	.	.	.	-16.8
COc1ccc(CCC(=O)Nc2ccc(C)c([N+](=O)[O-])c2)cc1	-8.7	62.0*	.	.	?	1.8
O=c1c2ccccc2sc2ccc(Cl)cc12	-43.8	-3.8	.	.	.	52.3
COc1ccc(NC(=O)C[C@H]2C(=O)N(CCc3ccccc3)C[C@@H]2CSC)cc1	.	-1.8	-3.0	4.0	-1.9	.
COc1ccc(OCc2cc(C(=O)NCc3nc(C)cs3)no2)c(Cl)c1	-48.0	-34.5	?	7.9	14.1	48.1
Cc1cc(N/C=C/C(=O)c2ccccc2)ccc1Br	-19.2	-88.2	-8.7	-1.3	22.9	22.2
Clc1ccccc1Nc1nc2ccccc2o1	-69.0	-28.0	28.6	-24.4	60.4*	77.3
Cc1csc(SCc2nnc(-c3ccc(Cl)cc3)o2)n1	-48.3	-24.2	59.8*	-0.8	.	50.4
CCCC(=O)Nc1ccc2c(c1)OC[C@H](C)N(C(=O)c1ccccc1F)C[C@H](C)[C@H](OC)CN(C)C2=O	.	.	0.3	-13.4	.	.
COc1ccc(CNC(=O)Nc2ccc(C)cc2)cc1	-40.8	-5.5	54.8*	20.1	-1.8	46.3
O=C(CCc1nc2ccccc2c(=O)[nH]1)NCc1cccc(Cl)c1	4.7	-5.5	.	.	.	-4.4
COc1ccc(C(=O)Nc2ccc(Cl)cn2)cc1Cl	-87.0	-21.9	68.8*	-7.3	?	?
O=C(O)C1C(=O)NCC1c1ccccc1 (stereo unspecified)	3.7	-1.7	.	.	-1.9	-3.6
COC(=O)C1=C(C)N(c2ccc(F)cc2)/C(=C/c2ccc(O)cc2)C1=O	-10.1	-7.4	-3.0	114.5*	-2.3	14.7
Cc1cccc(Nc2ncnc3ccccc23)c1	-0.3	-1.5	.	.	46.8*	0.8
CCOC(=O)N1CCC(N2CCN(Cc3ccccc3)C(CCO)C2)CC1 (stereo unspecified)	-4.9	1.5	7.3	9.0	-7.9	3.7
Clc1ccc(OCc2cn3cccnc3n2)c2ncccc12	-33.5	-7.0	57.4*	12.8	.	34.9
CC(=O)c1cccc(NC(=S)NC(=O)c2ccccc2)c1	-87.8	-19.7	.	.	.	?
O=C(NCc1ccco1)c1ccc(C(=O)NCc2ccco2)cc1	-3.2	1.8	.	.	0.1	1.6

From PubChem BioAssay
